Compound activity (PubChem BioAssay)
AmpC detergent: inhibitors of E. coli AmpC beta-lactamase with detergent; P00811; AmpC hydrolysis of nitrocefin, absorbance 480 nm, 0.01% Triton; Potency, µM (titrated, usually from 114 µM), for the others: at the highest dose activity change, negative = inhibition, actives largely listed as inhibitors; 370,000 tested, 0.041% active; AID 485294;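 further: 0% = no-compound wells and -100% = no-enzyme wells; nearly all actives have a fitted effect of over 25% in size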
Target sequence (P00811 whole entry, looked up): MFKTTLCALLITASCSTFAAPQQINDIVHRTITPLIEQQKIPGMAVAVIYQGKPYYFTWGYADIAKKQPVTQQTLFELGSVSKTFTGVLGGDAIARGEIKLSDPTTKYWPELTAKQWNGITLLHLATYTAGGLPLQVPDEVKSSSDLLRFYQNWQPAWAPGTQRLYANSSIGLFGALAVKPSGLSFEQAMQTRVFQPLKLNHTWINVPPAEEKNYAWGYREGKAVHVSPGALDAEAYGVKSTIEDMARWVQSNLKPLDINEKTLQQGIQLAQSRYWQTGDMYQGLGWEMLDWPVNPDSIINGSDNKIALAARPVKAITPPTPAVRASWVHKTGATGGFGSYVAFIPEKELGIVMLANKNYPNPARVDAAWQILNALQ
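AmpC (5.3 nM in the dispensed reagent) in 20 mM phosphate pH 7.0 with 0.01% (detergent screen) or 0.0001% Triton X-100 was preincubated with compounds for 15 min at room temperature. Nitrocefin was then added from an 800 uM solution, and hydrolysis was followed at 480 nm.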
AMA1-RON2 inh: disrupts binding of P. falciparum AMA1 to RON2. 360,000 tested, 0.2% active. Potency, µM (series often up to 58.2 µM), for inactives: top-dose activity change, negative = inhibition, usual class: inhibitors. AID 720542. AlphaScreen AMA1-biotinylated RON2 peptide binding;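 further: 0% = vehicle wells and -100% = peptide control; nearly all actives have a fitted effect of over 45% in size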
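AMA1 (3D7) with his tag at 25 nM final met compounds first, then biotinylated RON2 peptide at 25 nM; detection used donor plus acceptor beads, 10 µg/mL apiece, read by AlphaScreen after 30 min at room temperature.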
AmpC no deterg: inhibitors of E. coli AmpC beta-lactamase without detergent; AID 485341; P00811; 330,000 tested, 0.52% active; AmpC nitrocefin hydrolysis, absorbance 480 nm, 0.0001% Triton; Potency, µM (series often up to 57.1 µM), without a hit: at the highest dose activity change, negative = inhibition, actives largely listed as inhibitors;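 further: plate controls were no compound for no effect and no enzyme for full effect; nearly all actives have a fitted effect of over 20% in size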
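AmpC (5.3 nM in the dispensed reagent) in 20 mM phosphate pH 7.0 with 0.01% (detergent screen) or 0.0001% Triton X-100 was preincubated with compounds for 15 min at room temperature. Nitrocefin was then added from an 800 uM solution, and hydrolysis was followed at 480 nm.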
Marburg entry inh: Marburg virus entry inhibition. 300,000 tested, 1.8% active. AID 540276. Potency, µM (titrated, usually from 37.8 µM), without a hit: top-dose activity change, negative = inhibition, hits mostly inhibitors. Marburg virus pseudotyped entry inhibition, cell reporter; calls by dose curve; tested in HEK293 cells
Lassa entry inh: blocks Lassa virus binding to or entry into cells; AID 540256; 300,000 tested, 1.2% active; Lassa virus pseudotype entry inhibition, cell reporter; Potency, µM (top dose mostly 37.9 µM), for the others: top-dose activity change, negative = inhibition, hits mostly inhibitors; calls by dose curve; tested in HEK293 cells; further: nearly all actives have a fitted effect of over 50% in size
The depositor's hits bear a star; [ ] = dose if it differs, or a comment. Rows were chosen to be rich in hits. Some 2.3% of all compounds tested hit in one or more screens of this group. Unless noted, the call rests on the fitted dose curve; in most records, active means well fitted curve in the direction sought with a large enough effect; inconclusive means small, poorly fitted or top-dose-only effect, or another doubt; inactive means no such curve, though single readings can be large; an effect the other way counts as inactive or inconclusive. Unless noted, on the % scale 0 is the no-effect control and ±100 the full control effect; potency means the concentration at half of the fitted maximal effect.

Screening c1ccc(Nc2nc(N3CCOCC3)nc(N3CCOCC3)n2)cc1 returned AmpC detergent -11%, AMA1-RON2 inh 2%, AmpC no deterg 25%, Marburg entry inh inconclusive and Lassa entry inh -14%.
`O=C(CSc1nc(-c2cccs2)cc(C(F)(F)F)n1)Nc1cc(OCC(F)(F)F)cc([N+](=O)[O-])c1` gave AmpC detergent 1%, AMA1-RON2 inh 8%, AmpC no deterg -13%, Marburg entry inh 7.1µM* and Lassa entry inh inconclusive.
`CCOC(=O)c1nc(NNC(=O)c2ccc([N+](=O)[O-])cc2)sc1C` gave AmpC detergent -2%, AMA1-RON2 inh 94%, AmpC no deterg -24%, Marburg entry inh 8.9µM* and Lassa entry inh inconclusive.
`Cc1ccc(-c2csc(NC(=O)CSc3nnc4c(n3)[nH]c3ccccc34)n2)cc1` gave AmpC detergent -18%, AMA1-RON2 inh 12%[2.32 µM], AmpC no deterg -56%, Marburg entry inh inconclusive and Lassa entry inh 3.2µM*.
For O=C(NCc1ccccc1Br)C1CCCN(C(=O)N2CCOc3ccccc32)C1 (stereo not given) the results were AmpC detergent -4% and Lassa entry inh -3%[46.1 µM].
COc1ccc(C=NNc2nc3ccccc3s2)cc1 was read as AMA1-RON2 inh 33%, Marburg entry inh 7.1µM* and Lassa entry inh inconclusive.
`CCOC(=O)/C=C/C(=O)Nc1ccc(S(=O)(=O)N2CCCCCC2)cc1` gave AmpC detergent -3%, AMA1-RON2 inh 9%, AmpC no deterg -36%, Marburg entry inh 2%[46.1 µM] and Lassa entry inh inconclusive.
Screening COc1ccc(NC(C)=[N+](C)CCNS(=O)(=O)c2ccc(Cl)cc2)cc1Cl returned AmpC detergent 0%, AMA1-RON2 inh -17% and AmpC no deterg -1%.
`Cc1sc2cc3c(c(C(=O)c4ccccc4)[n+]2c1C)-c1cccc2cccc-3c12` gave AmpC detergent -9%, AMA1-RON2 inh -29%, AmpC no deterg 81%, Marburg entry inh 4.5µM* and Lassa entry inh inconclusive.
For Cc1ccc(N2CC(NC(=O)C3CC3)CC2=O)cc1C (stereo not given) the results were AmpC detergent 2% and Lassa entry inh 34%[46.1 µM].
`CCOc1ccc(Nc2cc(C)nc3c(C)cccc23)cc1` gave AmpC detergent 0%, AMA1-RON2 inh 4%, AmpC no deterg -11%, Marburg entry inh 0.89µM* and Lassa entry inh -29%.
`N#C[C@H](C(=O)NC1CC1)c1nc2ccccc2nc1N1CCN(C/C=C\c2ccccc2)CC1` gave Marburg entry inh 0%.
Screening COC(=O)C[C@H]1c2ccccc2[C@@H]2C(=C[C@@H](C)[C@H]3C(=O)N(c4ccccc4)C(=O)[C@H]32)N1C(=O)OC returned Marburg entry inh 10%[14.2 µM].
CN1c2ccccc2C(C)(C)C12CC(c1ccc(S(=O)(=O)N3CCCCC3)cc1)=NO2 (stereo not given) was read as AmpC detergent 0%, AMA1-RON2 inh -18%, AmpC no deterg 4%, Marburg entry inh 0.16µM* and Lassa entry inh 0.18µM*.
NC(N)=NS(=O)(=O)c1ccc(NC(=S)NC(=O)Cc2ccc(Cl)cc2)cc1 was read as AmpC detergent inconclusive, AMA1-RON2 inh 3% and AmpC no deterg 10µM*.
For COc1ccc2cc(C3CC(c4ccco4)=NN3S(=O)(=O)c3ccccc3)c(Cl)nc2c1 (stereo not given) the results were AmpC detergent 2%, AMA1-RON2 inh -20%, AmpC no deterg 3%, Marburg entry inh inconclusive and Lassa entry inh inconclusive.
CCOc1ccccc1NC(=O)CN1C(=O)CC(c2ccco2)Sc2ccccc21 (stereo not given) was read as AmpC detergent 23% and Marburg entry inh inconclusive.
For NC(=S)NN=Cc1nccc2c(N)cccc12 the results were AMA1-RON2 inh -60%.
CN(C)c1ccc(N=Nc2cccc(F)c2)cc1 was read as AmpC detergent -2%, AMA1-RON2 inh 8.9µM*, AmpC no deterg -6%, Marburg entry inh 0%[46.1 µM] and Lassa entry inh inconclusive.
For CCn1c(N)[n+](CC(=O)Nc2ccc(SC(F)F)cc2)c2ccccc21 the results were AmpC detergent 5%, AMA1-RON2 inh inconclusive, AmpC no deterg -3%, Marburg entry inh 4.5µM* and Lassa entry inh inconclusive.
O=[N+]([O-])c1cccc(/C=N/N2CCN(Cc3ccccc3)CC2)c1 was read as AmpC detergent -11%, AMA1-RON2 inh -3%, AmpC no deterg -12%, Marburg entry inh inconclusive and Lassa entry inh inconclusive.
Screening CCc1cc(C(=O)N(C)CC(=O)Nc2c(Cl)cccc2Cl)sc1C returned AmpC detergent 1%, AMA1-RON2 inh 1%[11.6 µM], AmpC no deterg -18%, Marburg entry inh inconclusive and Lassa entry inh 8.9µM*.
`CCn1c2ccccc2c2cc(CN3CCN(Cc4cc(OC)c(O)c(OC)c4)CC3)ccc21` gave AmpC detergent 0% and Lassa entry inh -9%[46.1 µM].
Screening N#CC1=C(N)OC2=C(C(=O)CCC2)[C@@H]1CCc1ccccc1 returned Marburg entry inh 11%[46.1 µM].
`CCCN1Cc2cccc(C(=O)Nc3cccc(C(=O)OCC)c3)c2C1=O` gave AmpC detergent 3%, Marburg entry inh 0%[46.1 µM] and Lassa entry inh 0%[46.1 µM].
`O=C(Nc1ccccn1)c1ccc(-c2ccccc2)cc1` gave AmpC detergent inconclusive, AMA1-RON2 inh -8%, AmpC no deterg -22%, Marburg entry inh 1.1µM* and Lassa entry inh inconclusive.
COc1ccccc1C1CCN(Cc2ccc3ccccc3c2)CC1 was read as AmpC detergent -21%, AMA1-RON2 inh inconclusive, AmpC no deterg -23%, Marburg entry inh 7.1µM* and Lassa entry inh 7%.
Cc1ccc2oc3c(c(=O)c2c1)C(c1cccc(O)c1)N(c1ccccn1)C3=O (stereo not given) was read as AmpC detergent -5%, AMA1-RON2 inh -8%, AmpC no deterg 3.5µM* and Marburg entry inh 3%.
Screening O=C(Nc1ccc(Nc2ccccc2)cc1)c1ccc(Cl)c([N+](=O)[O-])c1 returned AmpC detergent inconclusive, AMA1-RON2 inh inconclusive and AmpC no deterg -39%.
For CCc1nc2ccccc2c(C(=O)OCC(=O)Nc2cccc(S(=O)(=O)N3CCOCC3)c2)c1C the results were AmpC detergent -8%, AMA1-RON2 inh 0%, AmpC no deterg 39%, Marburg entry inh 4.6µM* and Lassa entry inh inconclusive.
`COC(=O)C1=C(C(=O)OC)[C@@H]2N(CC=C(C)C)c3ccccc3[C@@]23CCC(=O)N(CCc2ccccn2)C3=N1` gave Marburg entry inh 12%[14.2 µM].
O=C1NC(=S)S/C1=C\C=C\c1ccc([N+](=O)[O-])o1 was read as AmpC detergent -8%, AMA1-RON2 inh -21%, AmpC no deterg 11µM*, Marburg entry inh inconclusive and Lassa entry inh inconclusive.
Cc1cc(C2=NNC(=NC3CCCCC3)SC2)c(C)n1-c1c(C)n(C)n(-c2ccccc2)c1=O was read as AmpC detergent 5%, AMA1-RON2 inh 51%, AmpC no deterg 156%, Marburg entry inh -41% and Lassa entry inh 3%.
